Compound activity from PubChem.
Sampled rows, rich in hits. Any-hit rate of the full collection: about 19%.
IL-1B inflam inh: qHTS for Inhibitors of Inflammasome Signaling: IL-1-beta AlphaLISA Primary Screen | THP-1 LPS/ATP IL-1B secretion, AlphaLISA, 16 h; hits give low values | activity change, % at 57.5 µM | actives 4.7% (n = 360,000) | AID 743279, 2014; in the data active means activity change below about -50%; inconclusive means mostly about -30% to -49%
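THP-1 cells pretreated 1 hr with compounds (up to 57.5 uM final), then stimulated with LPS (250 ng/mL final) plus ATP (1.25 mM final); secreted IL-1B measured by AlphaLISA after 16 hr, decreased signal indicating inhibition.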
TDP1 cell noCPT: qHTS for Inhibitors of human tyrosyl-DNA phosphodiesterase 1 (TDP1): qHTS in cells in absence of CPT. actives 15% (n = 420,000). Potency, µM (doses to about 46.2 µM), actives largely listed as inhibitors. DT40 Tdp1-/- hTDP1 cells, no CPT, ATP luminescence, 48 h; further: nearly all actives have a fitted effect of over 55% in size
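Seeded 400 DT40-hTDP1 cells/well (vehicle DMSO, no 20 nM CPT); pinned compounds; ≥48 hr at 37 °C; CellTiter-Glo luminescence as viability measure.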
Chronic BCR inh: qHTS Assay to Find Inhibitors of Chronic Active B-Cell Receptor Signaling. ABC-DLBCL IkBa-CBG/CBR reporter, luminescence ratio, 4 h. Potency, µM (titrated, usually from 46.1 µM), actives largely listed as inhibitors. actives 0.05% (n = 340,000); active means well fitted inhibition curve with a large enough effect in the signal ratio, with a control signal flat, not every such curve was filed as active; inconclusive means small, poorly fitted or top-dose-only effect, or effect the other way, or a change in a side signal; the % refers to the signal ratio
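Compounds up to 46 uM were incubated four hours with TMD8 cells whose green CBG68 luciferase is fused to IkappaBalpha; red CBR luminescence normalised the signal, and concentration-effect curves were fitted to fusion, red and ratio data.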
DT40 TDP1 CPT: qHTS for Inhibitors of human tyrosyl-DNA phosphodiesterase 1 (TDP1): qHTS in cells in presence of CPT. chicken DT40 Tdp1-/-;hTDP1 cells + 20 nM CPT, ATP luminescence, 48 h. Potency, µM (series often up to 46.2 µM), actives largely listed as inhibitors. actives 12% (n = 420,000); further: nearly all actives have a fitted effect of over 55% in size
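Chicken DT40 Tdp1-/- cells stably complemented with human TDP1 were seeded at 400 cells/well in medium containing 20 nM camptothecin, exposed to pin-transferred compounds, and grown at 37 °C for at least 48 hr. Viability was read as ATP luminescence.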
MCF10A rereplic: A quantitative high throughput screen for small molecules that induce DNA re-replication in MCF 10a normal breast cells | MCF 10A DNA re-replication, Hoechst nuclear intensity, 48 h | Potency, µM (doses to about 46.1 µM), actives largely listed as activators | actives 2.9% (n = 350,000) | AID 624296, 2012; further: nearly all actives have a fitted effect of over 50% in size
SW480 rerep: A quantitative high throughput screen for small molecules that induce DNA re-replication in SW480 colon adenocarcinoma cells. SW480 DNA re-replication, Hoechst DNA content imaging, 48 h. Potency, µM (doses to about 46.1 µM), actives largely listed as activators. actives 1.8% (n = 340,000). AID 624297, 2012; further: nearly all actives have a fitted effect of over 55% in size
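250 cells/well; 23 nL cpd via pin tool; 48 hr, 37 C, 5% CO2; Hoechst 40 min; imager read of total nuclear intensity, ex 405/em 500-530 nm.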
A number is an active result. Unless noted, the call rests on the fitted dose curve; in most records, active means well fitted curve in the direction sought with a large enough effect; inconclusive means small, poorly fitted or top-dose-only effect, or another doubt; inactive means no such curve, though single readings can be large; an effect the other way counts as inactive or inconclusive.

CCOC(=O)N1CCN(C(=O)c2ccc3c(=O)n(CCc4ccccc4)c(=O)[nH]c3c2)CC1 was read as IL-1B inflam inh inactive, TDP1 cell noCPT inactive, Chronic BCR inh inactive, DT40 TDP1 CPT inconclusive, MCF10A rereplic inactive and SW480 rerep inactive.
Screening O=C(O)CSc1ccc(NC(=O)Nc2ccccc2F)cc1 returned IL-1B inflam inh inactive, TDP1 cell noCPT inconclusive, Chronic BCR inh inconclusive, DT40 TDP1 CPT inconclusive, MCF10A rereplic inactive and SW480 rerep inactive.
Screening Cc1c(/C=N/NC(=O)CNc2ccccc2)c2ccccn2c1C(=O)c1ccc(Cl)cc1 returned IL-1B inflam inh inconclusive, TDP1 cell noCPT inconclusive, Chronic BCR inh inactive, DT40 TDP1 CPT inconclusive, MCF10A rereplic inactive and SW480 rerep inactive.
For Cc1c(C(=O)NCc2ccccc2Cl)sc2nc3n(c(=O)c12)CCCCC3 the results were TDP1 cell noCPT 26µM and DT40 TDP1 CPT inconclusive.
Cc1ccc(N2CCN(CC(O)COc3ccccc3)CC2)cc1 (configuration not stated) was read as IL-1B inflam inh inactive, TDP1 cell noCPT inactive, Chronic BCR inh inconclusive, DT40 TDP1 CPT inactive, MCF10A rereplic inactive and SW480 rerep inactive.
Cc1cccc(NC(NC(=O)Cc2ccccc2)C(Cl)(Cl)Cl)c1 (configuration not stated) was read as IL-1B inflam inh inactive, TDP1 cell noCPT 21µM, Chronic BCR inh inactive, DT40 TDP1 CPT 18µM, MCF10A rereplic inactive and SW480 rerep inactive.
For CCc1ccc(CNC(=O)Cn2nc(-c3ccccc3)ccc2=O)cc1 the results were IL-1B inflam inh -87, TDP1 cell noCPT inactive, Chronic BCR inh inactive, DT40 TDP1 CPT inactive, MCF10A rereplic inactive and SW480 rerep inactive.
For CCOC(=O)C1Nc2ccccc2C2C(O)C(O)CC12 (configuration not stated) the results were IL-1B inflam inh inactive, TDP1 cell noCPT inconclusive, DT40 TDP1 CPT 29.1µM, MCF10A rereplic inactive and SW480 rerep inconclusive.
`CCCN(CCC)S(=O)(=O)c1ccc(C(=O)Nc2ccc(S(=O)(=O)Nc3nnc(CC)s3)cc2)cc1` gave IL-1B inflam inh inactive, TDP1 cell noCPT inconclusive, Chronic BCR inh inconclusive, DT40 TDP1 CPT inactive, MCF10A rereplic inactive and SW480 rerep inactive.
`O=C(c1ccc2c3n(nc2c1)-c1ccc(Cl)cc1CO3)N1CCOCC1` gave IL-1B inflam inh inactive, TDP1 cell noCPT inconclusive, Chronic BCR inh inconclusive, DT40 TDP1 CPT inconclusive, MCF10A rereplic inactive and SW480 rerep inactive.
`O=C(CCSc1ccccn1)c1ccccc1` gave IL-1B inflam inh inconclusive, TDP1 cell noCPT 2.6µM, Chronic BCR inh inactive, DT40 TDP1 CPT 2.3µM, MCF10A rereplic inconclusive and SW480 rerep inconclusive.
`CC(C)N1CCC(=O)NC1=O` gave IL-1B inflam inh inactive, TDP1 cell noCPT inactive, DT40 TDP1 CPT inactive, MCF10A rereplic inactive and SW480 rerep inactive.
Screening COc1ccccc1CNS(=O)(=O)c1ccc2c(c1)CC(C)N2C(C)=O (configuration not stated) returned TDP1 cell noCPT 18µM and DT40 TDP1 CPT inconclusive.
Cc1cc(NC(=O)CS(=O)(=O)Cc2ccccc2)no1 was read as IL-1B inflam inh inactive, TDP1 cell noCPT inactive, Chronic BCR inh inactive, DT40 TDP1 CPT inactive, MCF10A rereplic inactive and SW480 rerep inactive.
CC1CCCCC1NC(=O)COC(=O)c1c2c(nc3ccccc13)/C(=C/c1ccco1)CC2 (configuration not stated) was read as IL-1B inflam inh inactive, TDP1 cell noCPT 14.6µM, Chronic BCR inh inactive, DT40 TDP1 CPT 16.4µM, MCF10A rereplic 16.4µM and SW480 rerep 14.6µM.
Screening CCOc1ccc2nc(NC(=O)NC3CCCCC3)sc2c1 returned IL-1B inflam inh inactive, TDP1 cell noCPT 20.6µM, Chronic BCR inh inactive, DT40 TDP1 CPT inconclusive, MCF10A rereplic inactive and SW480 rerep inactive.
